# Laboratory results from publication PMC8384837, “Expanding the binding specificity for RNA recognition by a PUF domain”.
# What was measured:
# Assay in all cases: yeast three-hybrid, YBZ-1, SC-Leu-His + 0.5 mM 3-AT, 4 days
# Conditions in all cases: tags: N-Gal4 AD-HA kept; label: inside an RPR1-promoter hybrid RNA with tandem MS2 sites; ssRNA
# PUM1 PUF domain R4-DYS = PUM1 PUF domain R4-DYS (Homo sapiens, UniProt Q14671 828-1176, N971D;H972Y;Q975S)
# Outline: (§1)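 The interaction score is the logarithmic change in variant frequency from input to selection. It uses log2, with a pseudocount of 1 for absent variants, and frequencies came from PCR-amplified, Illumina-sequenced repeat regions. The libraries were Pumilio-1 PUF domains randomized at the three base-contacting residues per repeat, co-expressed with matching RNA elements in strain YBZ-1 (LexA–MS2 coat fusion, HIS3 reporter). Plating lasted four days on SC-Leu (input) or SC-Leu-His + 0.5 mM 3-AT (selection).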
# PUM1 PUF domain R3-LWL = PUM1 PUF domain R3-LWL (Homo sapiens, UniProt Q14671 828-1176, C935L;R936W;Q939L)
# Outline: as §1
# PUM1 PUF domain R3-EWR = PUM1 PUF domain R3-EWR (Homo sapiens, UniProt Q14671 828-1176, C935E;R936W;Q939R)
# Outline: as §1
# PUM1 PUF domain R3-APR = PUM1 PUF domain R3-APR (Homo sapiens, UniProt Q14671 828-1176, C935A;R936P;Q939R)
# Outline: as §1
# PUM1 PUF domain R3-GRC = PUM1 PUF domain R3-GRC (Homo sapiens, UniProt Q14671 828-1176, C935G;Q939C)
# Outline: as §1
# PUM1 PUF domain R1-RRE = PUM1 PUF domain R1-RRE (Homo sapiens, UniProt Q14671 828-1176, S863R;Q867E)
# Outline: as §1
# PUM1 PUF domain R5-GSK = PUM1 PUF domain R5-GSK (Homo sapiens, UniProt Q14671 828-1176, C1007G;R1008S;Q1011K)
# Outline: as §1
# PUM1 PUF domain R7-CTR = PUM1 PUF domain R7-CTR (Homo sapiens, UniProt Q14671 828-1176, S1079C;N1080T;E1083R)
# Outline: as §1
# PUM1 PUF domain R7-EPD = PUM1 PUF domain R7-EPD (Homo sapiens, UniProt Q14671 828-1176, S1079E;N1080P;E1083D)
# Outline: as §1
# PUM1 PUF domain R7-QGG = PUM1 PUF domain R7-QGG (Homo sapiens, UniProt Q14671 828-1176, S1079Q;N1080G;E1083G)
# Outline: as §1
# PUM1 PUF domain R8-RYQ = PUM1 PUF domain R8-RYQ (Homo sapiens, UniProt Q14671 828-1176, N1122R)
# Outline: as §1
# PUM1 PUF domain R1-MPR = PUM1 PUF domain R1-MPR (Homo sapiens, UniProt Q14671 828-1176, S863M;R864P;Q867R)
# Outline: as §1
# PUM1 PUF domain R1-KNI = PUM1 PUF domain R1-KNI (Homo sapiens, UniProt Q14671 828-1176, S863K;R864N;Q867I)
# Outline: as §1
# PUM1 PUF domain R3-DWQ = PUM1 PUF domain R3-DWQ (Homo sapiens, UniProt Q14671 828-1176, C935D;R936W)
# Outline: as §1
# PUM1 PUF domain R8-CYC = PUM1 PUF domain R8-CYC (Homo sapiens, UniProt Q14671 828-1176, N1122C;Q1126C)
# Outline: as §1
# PUM1 PUF domain R8-AWQ = PUM1 PUF domain R8-AWQ (Homo sapiens, UniProt Q14671 828-1176, N1122A;Y1123W)
# Outline: as §1
# PUM1 PUF domain R5-TPR = PUM1 PUF domain R5-TPR (Homo sapiens, UniProt Q14671 828-1176, C1007T;R1008P;Q1011R)
# Outline: as §1
# PUM1 PUF domain R1-KCQ = PUM1 PUF domain R1-KCQ (Homo sapiens, UniProt Q14671 828-1176, S863K;R864C)
# Outline: as §1
# PUM1 PUF domain R6-IFN = molecular target: T1, PUM1 PUF domain R6-IFN (Homo sapiens, UniProt Q14671 828-1176, N1043I;Y1044F;Q1047N)
# T1 sequence: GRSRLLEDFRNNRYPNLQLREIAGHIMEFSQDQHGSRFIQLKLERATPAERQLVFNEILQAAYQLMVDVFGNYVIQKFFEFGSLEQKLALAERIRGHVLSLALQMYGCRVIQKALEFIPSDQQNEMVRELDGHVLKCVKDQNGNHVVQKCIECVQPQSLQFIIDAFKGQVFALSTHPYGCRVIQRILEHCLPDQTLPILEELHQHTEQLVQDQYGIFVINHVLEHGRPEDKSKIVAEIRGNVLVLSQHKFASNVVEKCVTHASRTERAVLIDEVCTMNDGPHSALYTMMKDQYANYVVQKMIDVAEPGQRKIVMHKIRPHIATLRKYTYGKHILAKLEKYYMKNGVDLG
# Outline: as §1
# PUM1 PUF domain R2-LHR = PUM1 PUF domain R2-LHR (Homo sapiens, UniProt Q14671 828-1176, N899L;Y900H;Q903R)
# Outline: as §1
sequence,measurement,setting,value
GGCUAGAACUAGUGGAUCCCCCGGCGCCCGGCGGCUCGAGCCCGGGUAAGUGUAUAUAGUCUGCAUGCCGCCGGGCGCCAUGCCUGCAGGUCGACUCUAGAAAACAUG,binding signal,PUM1 PUF domain R4-DYS,7.01 log2 enrichment (interaction score)
GGCUAGAACUAGUGGAUCCCCCGGCGCCCGGCGGCUCGAGCCCGGGUAAGUGUAAGUAGUCUGCAUGCCGCCGGGCGCCAUGCCUGCAGGUCGACUCUAGAAAACAUG,binding signal,PUM1 PUF domain R3-LWL,4.64 log2 enrichment (interaction score)
same,binding signal,PUM1 PUF domain R3-EWR,0.97 log2 enrichment (interaction score)
same,binding signal,PUM1 PUF domain R3-APR,1.67 log2 enrichment (interaction score)
same,binding signal,PUM1 PUF domain R3-GRC,0.66 log2 enrichment (interaction score)
GGCUAGAACUAGUGGAUCCCCCGGCGCCCGGCGGCUCGAGCCCGGGUAAGUGUAAAUGGUCUGCAUGCCGCCGGGCGCCAUGCCUGCAGGUCGACUCUAGAAAACAUG,binding signal,PUM1 PUF domain R1-RRE,2.12 log2 enrichment (interaction score)
GGCUAGAACUAGUGGAUCCCCCGGCGCCCGGCGGCUCGAGCCCGGGUAAGUGUUAAUAGUCUGCAUGCCGCCGGGCGCCAUGCCUGCAGGUCGACUCUAGAAAACAUG,binding signal,PUM1 PUF domain R5-GSK,2.59 log2 enrichment (interaction score)
GGCUAGAACUAGUGGAUCCCCCGGCGCCCGGCGGCUCGAGCCCGGGUAAGUUUAAAUAGUCUGCAUGCCGCCGGGCGCCAUGCCUGCAGGUCGACUCUAGAAAACAUG,binding signal,PUM1 PUF domain R7-CTR,2.95 log2 enrichment (interaction score)
same,binding signal,PUM1 PUF domain R7-EPD,3.42 log2 enrichment (interaction score)
same,binding signal,PUM1 PUF domain R7-QGG,3.51 log2 enrichment (interaction score)
GGCUAGAACUAGUGGAUCCCCCGGCGCCCGGCGGCUCGAGCCCGGGUAAGGGUAAAUAGUCUGCAUGCCGCCGGGCGCCAUGCCUGCAGGUCGACUCUAGAAAACAUG,binding signal,PUM1 PUF domain R8-RYQ,2.37 log2 enrichment (interaction score)
GGCUAGAACUAGUGGAUCCCCCGGCGCCCGGCGGCUCGAGCCCGGGUAAGUGUAAAUCGUCUGCAUGCCGCCGGGCGCCAUGCCUGCAGGUCGACUCUAGAAAACAUG,binding signal,PUM1 PUF domain R1-MPR,2.06 log2 enrichment (interaction score)
same,binding signal,PUM1 PUF domain R1-KNI,4.2 log2 enrichment (interaction score)
same,binding signal,PUM1 PUF domain R1-RRE,3.92 log2 enrichment (interaction score)
GGCUAGAACUAGUGGAUCCCCCGGCGCCCGGCGGCUCGAGCCCGGGUAAGUGUAAUUAGUCUGCAUGCCGCCGGGCGCCAUGCCUGCAGGUCGACUCUAGAAAACAUG,binding signal,PUM1 PUF domain R3-LWL,4.13 log2 enrichment (interaction score)
same,binding signal,PUM1 PUF domain R3-EWR,3.22 log2 enrichment (interaction score)
same,binding signal,PUM1 PUF domain R3-APR,2.28 log2 enrichment (interaction score)
same,binding signal,PUM1 PUF domain R3-DWQ,4.15 log2 enrichment (interaction score)
same,binding signal,PUM1 PUF domain R3-GRC,1.22 log2 enrichment (interaction score)
GGCUAGAACUAGUGGAUCCCCCGGCGCCCGGCGGCUCGAGCCCGGGUAAGCGUAAAUAGUCUGCAUGCCGCCGGGCGCCAUGCCUGCAGGUCGACUCUAGAAAACAUG,binding signal,PUM1 PUF domain R8-CYC,2.77 log2 enrichment (interaction score)
same,binding signal,PUM1 PUF domain R8-AWQ,2.11 log2 enrichment (interaction score)
GGCUAGAACUAGUGGAUCCCCCGGCGCCCGGCGGCUCGAGCCCGGGUAAGUGUAAAUAGUCUGCAUGCCGCCGGGCGCCAUGCCUGCAGGUCGACUCUAGAAAACAUG,binding signal,PUM1 PUF domain R4-DYS,4.45 log2 enrichment (interaction score)
same,binding signal,PUM1 PUF domain R3-LWL,2.69 log2 enrichment (interaction score)
same,binding signal,PUM1 PUF domain R8-RYQ,4.32 log2 enrichment (interaction score)
same,binding signal,PUM1 PUF domain R8-AWQ,3.01 log2 enrichment (interaction score)
same,binding signal,PUM1 PUF domain R3-APR,2.66 log2 enrichment (interaction score)
same,binding signal,PUM1 PUF domain R3-GRC,3.23 log2 enrichment (interaction score)
GGCUAGAACUAGUGGAUCCCCCGGCGCCCGGCGGCUCGAGCCCGGGUAAGUGUACAUAGUCUGCAUGCCGCCGGGCGCCAUGCCUGCAGGUCGACUCUAGAAAACAUG,binding signal,PUM1 PUF domain R4-DYS,5.76 log2 enrichment (interaction score)
GGCUAGAACUAGUGGAUCCCCCGGCGCCCGGCGGCUCGAGCCCGGGUAAGUGUCAAUAGUCUGCAUGCCGCCGGGCGCCAUGCCUGCAGGUCGACUCUAGAAAACAUG,binding signal,PUM1 PUF domain R5-TPR,5.18 log2 enrichment (interaction score)
GGCUAGAACUAGUGGAUCCCCCGGCGCCCGGCGGCUCGAGCCCGGGUAAGUGUAAAUUGUCUGCAUGCCGCCGGGCGCCAUGCCUGCAGGUCGACUCUAGAAAACAUG,binding signal,PUM1 PUF domain R1-MPR,3.08 log2 enrichment (interaction score)
same,binding signal,PUM1 PUF domain R1-KCQ,3.28 log2 enrichment (interaction score)
same,binding signal,PUM1 PUF domain R1-RRE,2.91 log2 enrichment (interaction score)
GGCUAGAACUAGUGGAUCCCCCGGCGCCCGGCGGCUCGAGCCCGGGUAAGUGAAAAUAGUCUGCAUGCCGCCGGGCGCCAUGCCUGCAGGUCGACUCUAGAAAACAUG,binding signal,PUM1 PUF domain R6-IFN,5.05 log2 enrichment (interaction score)
GGCUAGAACUAGUGGAUCCCCCGGCGCCCGGCGGCUCGAGCCCGGGUAAGUGUAAAAAGUCUGCAUGCCGCCGGGCGCCAUGCCUGCAGGUCGACUCUAGAAAACAUG,binding signal,PUM1 PUF domain R2-LHR,3.5 log2 enrichment (interaction score)
